# Reference: PubChem BioAssay AID1159580 (chemical genetic matrix, 2015)
# “And” between values parts separate entries of the source, which are not always exact repeats. Equal entries are not always repeated. Among all 5,500 compounds or so, about 2,000 (36%) were called active. About 18% were inconclusive and are not listed. Rule as the data show it: active = normalized growth mostly below about 0.91 (no sharp cut-off); inconclusive = no clear call, values can overlap the other calls; inactive = mostly above about 0.92. Some of the results follow. Some structures have more than one record in an assay (separate samples or runs), and their calls can disagree.
# Experiment: chemical genetic growth profiling, strain panel (AID 1159580);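 also: tested at 20 µM; growth read once vehicle control cultures reached saturation at 30 °C; 1 = growth at the plate median or of vehicle wells; lower values mean less growth of the strain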
# Conditions: growth OD
structure (smiles),measurement,setting,value
CN(C)CCCN1c2ccccc2Sc2ccc(C(F)(F)F)cc21,normalized growth,"S. cerevisiae deletion strains, locus YJR066W, strain TOR1, stronger effect = lower value",0.981 (inactive)
same,normalized growth,"S. cerevisiae deletion strains, locus YJR075W, strain HOC1, stronger effect = lower value",1.01 (inactive)
same,normalized growth,"S. cerevisiae deletion strains, locus YKL009W, strain mrt4, stronger effect = lower value",0.944 (inactive)
same,normalized growth,"S. cerevisiae deletion strains, locus YKL068W, stronger effect = lower value",0.991 (inactive)
same,normalized growth,"S. cerevisiae deletion strains, locus YKL085W, strain MDH1 (second series), stronger effect = lower value",0.994 (inactive)
same,normalized growth,"S. cerevisiae deletion strains, locus YKL085W, strain MDH1, stronger effect = lower value",0.994 (inactive)
same,normalized growth,"S. cerevisiae deletion strains, locus YKL160W, strain elf1, stronger effect = lower value",0.997 (inactive)
same,normalized growth,"S. cerevisiae deletion strains, locus YKL190W, strain CNB1, stronger effect = lower value",0.995 (inactive)
same,normalized growth,"S. cerevisiae deletion strains, locus YKR001C, strain vps1, stronger effect = lower value",0.978 (inactive)
same,normalized growth,"S. cerevisiae deletion strains, locus YKR026C, strain gcn3, stronger effect = lower value",1.02 (inactive)
same,normalized growth,"S. cerevisiae deletion strains, locus YKR091W, strain srl3, stronger effect = lower value",1.02 (inactive)
same,normalized growth,"S. cerevisiae deletion strains, locus YLL001W, strain dnm1, stronger effect = lower value",1 (inactive)
same,normalized growth,"S. cerevisiae deletion strains, locus YLL026W, stronger effect = lower value",1 (inactive)
same,normalized growth,"S. cerevisiae deletion strains, locus YLL041C, strain sdh2, stronger effect = lower value",1.01 (inactive)
same,normalized growth,"S. cerevisiae deletion strains, locus YLR027C, strain aat2, stronger effect = lower value",0.992 (inactive)
same,normalized growth,"S. cerevisiae deletion strains, locus YLR039C, strain RIC1, stronger effect = lower value",0.901 (inactive)
same,normalized growth,"S. cerevisiae deletion strains, locus YLR058C, strain SHM2, stronger effect = lower value",0.977 (inactive)
same,normalized growth,"S. cerevisiae deletion strains, locus YLR102C, strain apc9, stronger effect = lower value",0.979 (inactive)
same,normalized growth,"S. cerevisiae deletion strains, locus YLR113W, strain HOG1, stronger effect = lower value",0.979 (inactive)
same,normalized growth,"S. cerevisiae deletion strains, locus YLR221C, strain rsa3, stronger effect = lower value",0.977 (inactive)
same,normalized growth,"S. cerevisiae deletion strains, locus YLR258W, strain gsy2, stronger effect = lower value",0.989 (inactive)
same,normalized growth,"S. cerevisiae deletion strains, locus YLR262C, strain YPT6 (second series), stronger effect = lower value",1.16 [resistant] (active)
same,normalized growth,"S. cerevisiae deletion strains, locus YLR262C, strain YPT6, stronger effect = lower value",0.87 (inactive)
same,normalized growth,"S. cerevisiae deletion strains, locus YLR268W, strain sec22, stronger effect = lower value",1.05 (inactive)
same,normalized growth,"S. cerevisiae deletion strains, locus YLR320W, strain mms22, stronger effect = lower value",1.06 (inactive)
same,normalized growth,"S. cerevisiae deletion strains, locus YLR330W, strain CHS5, stronger effect = lower value",0.989 (inactive)
same,normalized growth,"S. cerevisiae deletion strains, locus YLR342W, strain FKS1 (second series), stronger effect = lower value",1 (inactive)
same,normalized growth,"S. cerevisiae deletion strains, locus YLR342W, strain FKS1, stronger effect = lower value",1.02 (inactive)
same,normalized growth,"S. cerevisiae deletion strains, locus YLR357W, strain rsc2, stronger effect = lower value",1.02 (inactive)
same,normalized growth,"S. cerevisiae deletion strains, locus YLR370C, strain arc18, stronger effect = lower value",1 (inactive)
same,normalized growth,"S. cerevisiae deletion strains, locus YLR371W, strain rom2, stronger effect = lower value",0.955 (inactive)
same,normalized growth,"S. cerevisiae deletion strains, locus YLR384C, strain iki3, stronger effect = lower value",1.01 (inactive)
same,normalized growth,"S. cerevisiae deletion strains, locus YLR418C, strain cdc73, stronger effect = lower value",0.958 (inactive)
same,normalized growth,"S. cerevisiae deletion strains, locus YML016C, strain PPZ1, stronger effect = lower value",0.994 (inactive)
same,normalized growth,"S. cerevisiae deletion strains, locus YML032C, strain rad52, stronger effect = lower value",0.989 (inactive)
same,normalized growth,"S. cerevisiae deletion strains, locus YML120C, strain ndi1, stronger effect = lower value",0.97 (inactive)
same,normalized growth,"S. cerevisiae deletion strains, locus YML124C, strain tub3, stronger effect = lower value",0.976 (inactive)
same,normalized growth,"S. cerevisiae deletion strains, locus YMR058W, strain fet3, stronger effect = lower value",0.999 (inactive)
same,normalized growth,"S. cerevisiae deletion strains, locus YMR078C, strain ctf18, stronger effect = lower value",0.961 (inactive)
same,normalized growth,"S. cerevisiae deletion strains, locus YMR125W, strain sto1, stronger effect = lower value",0.992 (inactive)
same,normalized growth,"S. cerevisiae deletion strains, locus YMR129W, stronger effect = lower value",1.02 (inactive)
same,normalized growth,"S. cerevisiae deletion strains, locus YMR205C, strain PFK2, stronger effect = lower value",1.01 (inactive)
same,normalized growth,"S. cerevisiae deletion strains, locus YMR223W, strain ubp8, stronger effect = lower value",0.969 (inactive)
same,normalized growth,"S. cerevisiae deletion strains, locus YMR263W, strain SAP30, stronger effect = lower value",0.988 (inactive) and 0.998 (inactive)
same,normalized growth,"S. cerevisiae deletion strains, locus YMR307W, strain GAS1, stronger effect = lower value",1.05 (inactive) and 1.01 (inactive)
same,normalized growth,"S. cerevisiae deletion strains, locus YNL067W, strain RPL9B, stronger effect = lower value",1.01 (inactive)
same,normalized growth,"S. cerevisiae deletion strains, locus YNL071W, strain lat1, stronger effect = lower value",1.01 (inactive)
same,normalized growth,"S. cerevisiae deletion strains, locus YNL128W, strain TEP1, stronger effect = lower value",0.968 (inactive) and 1.11 [resistant] (active)
same,normalized growth,"S. cerevisiae deletion strains, locus YNL153C, strain GIM3, stronger effect = lower value",1.01 (inactive)
same,normalized growth,"S. cerevisiae deletion strains, locus YNL175C, strain NOP13, stronger effect = lower value",1.01 (inactive)
same,normalized growth,"S. cerevisiae deletion strains, locus YNL183C, strain NPR1, stronger effect = lower value",0.962 (inactive)
same,normalized growth,"S. cerevisiae deletion strains, locus YNL197C, strain WHI3, stronger effect = lower value",1.03 (inactive)
same,normalized growth,"S. cerevisiae deletion strains, locus YNL209W, strain ssb2, stronger effect = lower value",0.986 (inactive)
same,normalized growth,"S. cerevisiae deletion strains, locus YNL224C, strain SQS1, stronger effect = lower value",1.03 (inactive)
same,normalized growth,"S. cerevisiae deletion strains, locus YNL233W, strain BNI4, stronger effect = lower value",1.02 (inactive)
same,normalized growth,"S. cerevisiae deletion strains, locus YNL248C, strain rpa49, stronger effect = lower value",0.953 (inactive)
same,normalized growth,"S. cerevisiae deletion strains, locus YNL250W, strain rad50, stronger effect = lower value",0.963 (inactive)
same,normalized growth,"S. cerevisiae deletion strains, locus YNL271C, strain bni1, stronger effect = lower value",0.982 (inactive)
same,normalized growth,"S. cerevisiae deletion strains, locus YNL298W, strain CLA4, stronger effect = lower value",0.954 (inactive)
same,normalized growth,"S. cerevisiae deletion strains, locus YNL307C, strain MCK1, stronger effect = lower value",0.987 (inactive)
same,normalized growth,"S. cerevisiae deletion strains, locus YNL322C, strain KRE1 (second series), stronger effect = lower value",1.03 (inactive)
same,normalized growth,"S. cerevisiae deletion strains, locus YNL322C, strain KRE1, stronger effect = lower value",0.993 (inactive) and 0.907 (inactive)
same,normalized growth,"S. cerevisiae deletion strains, locus YNR049C, strain mso1, stronger effect = lower value",1.02 (inactive)
same,normalized growth,"S. cerevisiae deletion strains, locus YNR052C, strain pop2, stronger effect = lower value",0.962 (inactive)
same,normalized growth,"S. cerevisiae deletion strains, locus YOL006C, strain TOP1, stronger effect = lower value",0.611 (inactive)
same,normalized growth,"S. cerevisiae deletion strains, locus YOL012C, strain htz1",1.01 (inactive)
same,normalized growth,"S. cerevisiae deletion strains, locus YOL147C, strain pex11, stronger effect = lower value",0.991 (inactive)
same,normalized growth,"S. cerevisiae deletion strains, locus YOR001W, strain rrp6, stronger effect = lower value",0.938 (inactive)
same,normalized growth,"S. cerevisiae deletion strains, locus YOR061W, strain CKA2, stronger effect = lower value",0.967 (inactive)
same,normalized growth,"S. cerevisiae deletion strains, locus YOR069W, strain VPS5, stronger effect = lower value",0.987 (inactive)
same,normalized growth,"S. cerevisiae deletion strains, locus YOR070C, strain gyp1, stronger effect = lower value",1.01 (inactive)
same,normalized growth,"S. cerevisiae deletion strains, locus YOR080W, strain dia2, stronger effect = lower value",1.03 (inactive)
same,normalized growth,"S. cerevisiae deletion strains, locus YOR083W, strain WHI5 (second series), stronger effect = lower value",0.946 (inactive)
same,normalized growth,"S. cerevisiae deletion strains, locus YOR083W, strain WHI5, stronger effect = lower value",0.954 (inactive)
same,normalized growth,"S. cerevisiae deletion strains, locus YOR106W, strain vam3, stronger effect = lower value",0.561 (active)
same,normalized growth,"S. cerevisiae deletion strains, locus YOR136W, strain idh2, stronger effect = lower value",0.972 (inactive)
same,normalized growth,"S. cerevisiae deletion strains, locus YOR144C, strain elg1, stronger effect = lower value",0.974 (inactive)
same,normalized growth,"S. cerevisiae deletion strains, locus YOR184W, strain ser1, stronger effect = lower value",0.96 (inactive)
same,normalized growth,"S. cerevisiae deletion strains, locus YOR231W, strain MKK1, stronger effect = lower value",0.978 (inactive)
same,normalized growth,"S. cerevisiae deletion strains, locus YOR265W, strain rbl2, stronger effect = lower value",1.01 (inactive)
same,normalized growth,"S. cerevisiae deletion strains, locus YOR270C, strain vph1, stronger effect = lower value",0.737 (active)
same,normalized growth,"S. cerevisiae deletion strains, locus YOR290C, strain snf2, stronger effect = lower value",0.989 (inactive)
same,normalized growth,"S. cerevisiae deletion strains, locus YOR316C, strain cot1, stronger effect = lower value",0.965 (inactive)
same,normalized growth,"S. cerevisiae deletion strains, locus YPL051W, strain arl3, stronger effect = lower value",0.966 (inactive)
same,normalized growth,"S. cerevisiae deletion strains, locus YPL055C, strain LGE1, stronger effect = lower value",0.968 (inactive) and 0.953 (inactive)
same,normalized growth,"S. cerevisiae deletion strains, locus YPL078C, strain atp4, stronger effect = lower value",0.992 (inactive)
same,normalized growth,"S. cerevisiae deletion strains, locus YPL106C, strain sse1, stronger effect = lower value",0.911 (inactive)
same,normalized growth,"S. cerevisiae deletion strains, locus YPL240C, strain hsp82, stronger effect = lower value",1.03 (inactive)
same,normalized growth,"S. cerevisiae deletion strains, locus YPL241C, strain CIN2, stronger effect = lower value",0.996 (inactive) and 0.976 (inactive)
same,normalized growth,"S. cerevisiae deletion strains, locus YPL256C, strain CLN2, stronger effect = lower value",0.988 (inactive)
same,normalized growth,"S. cerevisiae deletion strains, locus YPR119W, strain clb2, stronger effect = lower value",0.982 (inactive)
same,normalized growth,"S. cerevisiae deletion strains, locus YPR141C, strain kar3, stronger effect = lower value",0.926 (inactive)
same,normalized growth,"S. cerevisiae deletion strains, locus YPR163C, strain tif3, stronger effect = lower value",0.979 (inactive)
same,normalized growth,"S. cerevisiae deletion strains, locus YPR167C, strain met16, stronger effect = lower value",0.981 (inactive)
same,normalized growth,"S. cerevisiae deletion strains, strain wtn01, stronger effect = lower value",0.981 (inactive)
same,normalized growth,"S. cerevisiae strains, strain wild type, stronger effect = lower value",0.979 (inactive)
